The campaign covered roughly 320,000 compounds. About 9,100 (2.8%) were called active. Inconclusive results (about 3%) are left out. Calls follow the shape of the dose curve; as a rule, active = well fitted activation curve with a large enough effect; inconclusive = small, poorly fitted or top-dose-only effect; inactive = no such curve, though single readings can be large or run the other way. The entries come from a sample that favours actives as a whole. A call without a number means that no potency is given here.
Potency is read from the fitted curve at half-maximal effect.

The nature of this assay: qHTS Assay for Rab9 Promoter Activators. Also: nearly all actives have a fitted effect of over 60% in size. The conditions noted are these: Huh7 Rab9 promoter-luciferase reporter, luminescence, 24 h; series mostly up to 9.22 µM. The source says:
NIH Chemical Genomics Center [NCGC] NIH Molecular Libraries Probe Production centers Network [MLPCN] MLPCN Grant: MH089537-01 Assay Submitter (PI): Yiannis A. Ioannou NCGC Assay Overview: Niemann Pick Type C (NPC) is a rare neurodegenerative lipidosis that is characterized by lipid storage in the endosomal/lysosomal system. Treatment modalities for this devastating disease are currently non-existent due to the severe obstacles associated with accessing the central nervous system with proteins or genes (Ioannou, 2000). We have developed a new paradigm, termed "Orphan Receptor Bypass Therapy" (ORByT), to address these disorders. This paradigm posits the existence of endogenous "suppressor" proteins whose expression can dramatically improve LSD pathogenesis. The goal is the identification/discovery of small chemical compounds that can modulate the expression of these proteins and provide a new treatment modality for these devastating disorders. One such protein whose overexpression reverses aspects of the NPC phenotype is Rab9. We have developed and optimized a cell based luciferase reporter assay in 1536 well format for the identification of up-regulators of the Rab9 promoter.
The Rab9 promoter is cloned in front of the luciferase reporter gene, therefore […] promoter activation results in luciferase expression. Frozen stock of the Rab9 promoter transfected Huh7 cells were obtained from the laboratory of Dr. Yiannis Ioannou (The Mount Sinai School of Medicine, New York, NY). Cells were propagated and maintained at NCGC in medium containing RPMI-1640 supplemented with 10% FBS, 2mM L-glutamine, and 50ug/ml penicillin/streptomycin. Cells were harvested in and plated for assays in OP-MEM I reduced-serum medium supplemented with 10% FBS. The Amplite luciferase reporter gene assay kit was purchased from ABD Bioquest and prepared/stored according to manufacturers recommendations. qHTS Assay Setup: 1.Dispensed 5ul of Huh7 cells stably expressing Rab9-luciferase at a density of 1500 cells per well 1536-well plates. 2.Incubate cells at 37C, 5% CO2, and 95% humidity for 2 hours. 3.Transferred 23nl per well of compound in DMSO solution. 4.Incubated at 37C, 5% CO2, and 95% humidity for 24 hours. 5.Dispensed 3ul per well of Amplite reagent(ABD Bioquest) per well. 6.Incubate at ambient for 10 minutes. 7.Read using the luminescence protocol on the ViewLux plate reader (Perkin Elmer).
A general note: Quantitative high-throughput screening tests each substance at several concentrations.
On to `CC(C)(C)c1ccc(OC(=O)N2CCCCC2)cc1`, for which the Potency is 3.16 µM (active).
As for `CCOC(=O)c1c(-c2ccccc2)oc2ccc(OC(=O)N(C)C)cc12`, the Potency result was “inactive”.
In the case of `CC(=O)c1c(O)c(C)c(O)c(Cc2c(O)c3c(c(C(=O)/C=C/c4ccccc4)c2O)OC(C)(C)C=C3)c1O`, the Potency result was “inactive”.
As for `O=C(Nc1cccc(OC(=O)N2CCCCC2)c1)N1CCOCC1`, the Potency entry was “inactive”.
For the molecule `CN(C)C(=O)Oc1ccc2c(c1)O/C(=C\c1ccccc1)C2=O`, the Potency was 1.41 µM (active).
As for `CN1CCN(C(=O)COc2ccc(C(C)(C)C)cc2Br)CC1`, the Potency entry was “inactive”.
Regarding `CN(C)C(=O)Oc1ccc(OCc2cccc[n+]2C)cc1`, the Potency entry was “inactive”.
Take `CNCC[C@H](Oc1ccc(C(F)(F)F)cc1)c1ccccc1`: the Potency result is “inactive”.
For the molecule `C[C@@H]1C[C@@H]2O[C@H]2/C=C\C=C\C(=O)Cc2c(Cl)c(O)cc(O)c2C(=O)O1`, the Potency entry is “inactive”.
As to `c1ccc2c(c1)[I+]c1ccccc1-2`, the Potency entry was “inactive”.
